Laboratory results published in PubChem BioAssay (EPA / NIEHS).
The source made the active and inactive calls. Rule for the calls: active = hit-call score of the fitted dose curve at least 0.9, where 1 is the maximum; inactive = score below 0.9.

Tests used:
Details in all cases: mRNA level, 48 h; actives raise or lower the signal
[1] = read-out: Interleukin 6 Receptor (IL6R), IL6R (gene 3570); experiment: LTEA_HepaRG_IL6R: Life Technologies and Expression Analysis (LTEA) Assay for Interleukin 6 Receptor (IL6R) using HepaRG (AID 2283510)
In short: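 Differentiated human HepaRG cells, plated 48 h then switched to serum-free induction medium, were dosed in duplicate for 48 h at eight half-log concentrations up to 100 uM in 0.5% DMSO. IL6R mRNA quantified by qRT-PCR, normalized to ACTB/GAPDH/POLR2A; bidirectional fit versus DMSO.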

[2] = read-out: Potassium channel subfamily K member 1 (KCNK1), KCNK1 (gene 3775); experiment: LTEA_HepaRG_KCNK1: Life Technologies and Expression Analysis (LTEA) Assay for Potassium channel subfamily K member 1 (KCNK1) using HepaRG (AID 2283511)
In short: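 Differentiated HepaRG cells, 48 h exposure in serum-free induction medium with 0.5% DMSO; 8 concentrations, half-log from 100 uM, duplicate. KCNK1 mRNA by qRT-PCR, normalized to ACTB, GAPDH, POLR2A; bidirectional fit vs DMSO.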

[3] = read-out: Keratin 19 (KRT19), KRT19 (gene 3880); experiment: LTEA_HepaRG_KRT19: Life Technologies and Expression Analysis (LTEA) Assay for Keratin 19 (KRT19) using HepaRG (AID 2283512)
In short: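 Differentiated human HepaRG cells, plated 48 h, were exposed in duplicate for 48 h in serum-free induction medium to eight half-log concentrations up to 100 uM in 0.5% DMSO. KRT19 mRNA was quantified by qRT-PCR, normalized to ACTB, GAPDH and POLR2A, and fitted bidirectionally versus DMSO.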

[4] = read-out: JUN Transcription Factor, JUN (gene 3725); experiment: LTEA_HepaRG_JUN: Life Technologies and Expression Analysis (LTEA) Assay for JUN Transcription Factor using HepaRG (AID 2283513)
In short: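 Differentiated HepaRG cells were exposed to chemicals for 48 h in serum-free induction medium, 8 concentrations from 100 uM in half-log steps, 0.5% DMSO vehicle, in duplicate. JUN mRNA was quantified by TaqMan qRT-PCR, normalized to ACTB, GAPDH, POLR2A.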

[5] = read-out: Lipase C (LIPC), LIPC (gene 3990); experiment: LTEA_HepaRG_LIPC: Life Technologies and Expression Analysis (LTEA) Assay for Lipase C (LIPC) using HepaRG (AID 2283514)
In short: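 HepaRG cells, 48 h after plating, treated in duplicate for 48 h in serum-free induction medium over 8 half-log concentrations from 100 uM, 0.5% DMSO. LIPC mRNA by TaqMan qRT-PCR normalized to ACTB/GAPDH/POLR2A; bidirectional fit versus DMSO.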

[6] = read-out: Lipoprotein lipase (LPL), LPL (gene 4023); experiment: LTEA_HepaRG_LPL: Life Technologies and Expression Analysis (LTEA) Assay for Lipoprotein lipase (LPL) using HepaRG (AID 2283515)
In short: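 Differentiated HepaRG cells, plated 48 h, then exposed 48 h in serum-free induction medium to 8 concentrations (top 100 uM, half-log steps) in 0.5% DMSO, duplicate. LPL mRNA measured by qRT-PCR, normalized to ACTB, GAPDH and POLR2A.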

[7] = read-out: MicroRNA 122 (MIR122), gene 406906; experiment: LTEA_HepaRG_MIR122: Life Technologies and Expression Analysis (LTEA) Assay for MicroRNA 122 (MIR122) using HepaRG (AID 2283516); note: the transcript read is the microRNA miR-122
Experimental: (§1) LTEA_HepaRG is a cell based, multiplexed-readout assay that uses HepaRG, a human liver cell line, with measurements taken at 48 hours after chemical dosing on a 96-well plate.LTEA_HepaRG_MIR122 is one of 102 assay component(s) measured in the LTEA HepaRG cell culture assay. It is a marker of MicroRNA.Data from the assay component LTEA_HepaRG_MIR122 was analyzed into 1 endpoint. This assay endpoint, LTEA_HepaRG_MIR122, was analyzed with bidirectional fitting relative to DMSO as the negative control and baseline of activity. Using a type of inducible reporter, measures of mRNA induction for gain or loss-of-signal activity can be used to understand regulation of transcription factor activity. To generalize the intended target to other relatable targets, this assay endpoint is annotated to the microrna intended target family, where the subfamily is post-transcriptional regulation.
(§2) A total of 1060 chemcials from the ToxCast library were tested in eight-point concentration-response experiments. Cell culture and cytotoxicity assays were conducted at Thermo Fisher Scientific's Custom Services facility (Madison, WI). […] Fluidigm's 96.96 Dynamic ArrayTM (Fluidigm, Amsterdam, the Netherlands) technology was used for gene expression analyses by quantitative reverse transcription polymerase chain reaction (qRT-PCR, performed by Quintiles/Expression Analysis, Durham, NC)89. […]

[8] = read-out: matrix metalloproteinase-10 (MMP10), MMP10 (gene 4319); experiment: LTEA_HepaRG_MMP10: Life Technologies and Expression Analysis (LTEA) Assay for matrix metalloproteinase-10 (MMP10) using HepaRG (AID 2283517)
In short: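 Differentiated HepaRG cells in serum-free induction medium exposed 48 h in duplicate to 8-point half-log series up to 100 uM in 0.5% DMSO. mRNA quantified by qRT-PCR, normalised to ACTB, GAPDH, POLR2A; bidirectional fit versus DMSO.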

[9] = read-out: MYC, MYC (gene 4609); experiment: LTEA_HepaRG_MYC: Life Technologies and Expression Analysis (LTEA) Assay for MYC using HepaRG (AID 2283518)
In short: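 Differentiated human HepaRG cells, plated 48 h then switched to serum-free induction medium, were exposed in duplicate for 48 h to 8-point half-log series up to 100 uM in 0.5% DMSO. MYC mRNA measured by qRT-PCR, normalized to ACTB/GAPDH/POLR2A.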

[10] = read-out: matrix metalloproteinase-3 (MMP3), MMP3 (gene 4314); experiment: LTEA_HepaRG_MMP3: Life Technologies and Expression Analysis (LTEA) Assay for matrix metalloproteinase-3 (MMP3) using HepaRG (AID 2283519)
Experimental: as §1, with “plate.LTEA_HepaRG_MMP3” for “plate.LTEA_HepaRG_MIR122”, “Fibrosis.Data” for “MicroRNA.Data”, “LTEA_HepaRG_MMP3” for “LTEA_HepaRG_MIR122”, “LTEA_HepaRG_MMP3,” for “LTEA_HepaRG_MIR122,”, “protease” for “microrna”, “matrix metalloproteinase.” for “post-transcriptional regulation.”
as §2

Measured: outcome

O=C(O)c1ccc([N+](=O)[O-])cc1
inactive: [1] | [2] | [3] | [4] | [5] | [6] | [7] | [8] | [9] | [10]
